Out of some 5,500 compounds screened, about 2,000 (36%) were called active. Inconclusive results (about 18%) are left out. No stated cut-off is given here; in the data, active means normalized growth mostly below about 0.91 (no sharp cut-off); inconclusive means no clear call, values can overlap the other calls; inactive means mostly above about 0.92. Some of the results follow.
Assay: chemical genetic growth profiling, strain panel (AID 1159580);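 further: tested at 20 µM; growth read once vehicle control cultures reached saturation at 30 °C; 1 = growth at the plate median or of vehicle wells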
Conditions: S. cerevisiae deletion strains, growth OD
[1] = locus YAL040C, strain CLN3, stronger effect = lower value
[2] = locus YCL061C, strain MRC1 (second series), stronger effect = lower value
[3] = locus YDR363W, strain ESC2, stronger effect = lower value
[4] = locus YER002W, strain NOP16, stronger effect = lower value
[5] = locus YGR229C, strain SMI1, stronger effect = lower value
[6] = locus YMR307W, strain GAS1, stronger effect = lower value
[7] = locus YNL175C, strain NOP13, stronger effect = lower value
[8] = locus YNL197C, strain WHI3, stronger effect = lower value
[9] = locus YNL224C, strain SQS1, stronger effect = lower value
[10] = locus YOR083W, strain WHI5 (second series), stronger effect = lower value

Measured: normalized growth

CN[C@H](CC(C)C)C(=O)N[C@H]1C(=O)N[C@@H](CC(N)=O)C(=O)N[C@H]2C(=O)N[C@H]3C(=O)N[C@H](C(=O)N[C@H](C(=O)O)c4cc(O)cc(O)c4-c4cc3ccc4O)[C@H](O)c3ccc(c(Cl)c3)Oc3cc2cc(c3O[C@@H]2O[C@H](CO)[C@@H](O)[C@H](O)[C@H]2O[C@H]2C[C@](C)(N)[C@H](O)[C@H](C)O2)Oc2ccc(cc2Cl)[C@H]1O
inactive: [1] 0.985 | [2] 1.01 | [3] 1.01 | [4] 1.01 | [5] 1.03 | locus YMR263W, strain SAP30, stronger effect = lower value 0.997 | [6] 1 | locus YNL153C, strain GIM3, stronger effect = lower value 0.984 | [7] 1.01 | [8] 1.03 | [9] 0.991 | [10] 0.985

CCCN(CCC)CCc1cccc2c1CC(=O)N2
inactive: locus YAL021C, strain ccr4, stronger effect = lower value 0.978 | locus YAL026C, strain drs2, stronger effect = lower value 0.979 | locus YAL030W, strain snc1, stronger effect = lower value 0.981 | [1] 1.03 | locus YBL061C, strain skt5, stronger effect = lower value 0.963 | locus YBR009C, strain hhf1, stronger effect = lower value 0.984 | locus YBR023C, strain chs3, stronger effect = lower value 0.962 | locus YBR171W, strain sec66, stronger effect = lower value 0.96 | locus YBR231C, strain swc5, stronger effect = lower value 0.99 | locus YBR279W, strain paf1, stronger effect = lower value 0.977 | locus YCL011C, strain gbp2, stronger effect = lower value 0.981 | locus YCL016C, strain dcc1, stronger effect = lower value 0.964 | [2] 0.997 | locus YCL061C, strain MRC1, stronger effect = lower value 0.965 | locus YCL069W, strain vba3, stronger effect = lower value 0.966 | locus YCR088W, strain abp1, stronger effect = lower value 0.969 | locus YDL005C, strain med2, stronger effect = lower value 0.977 | locus YDL040C, strain nat1, stronger effect = lower value 0.977 | locus YDR001C, strain nth1, stronger effect = lower value 0.968 | locus YDR069C, strain doa4, stronger effect = lower value 0.983 | locus YDR137W, strain rgp1, stronger effect = lower value 0.951 | locus YDR159W, strain sac3, stronger effect = lower value 0.966 | locus YDR195W, strain ref2 0.949 | locus YDR297W, strain sur2, stronger effect = lower value 0.978 | locus YDR334W, strain swr1, stronger effect = lower value 0.954 | locus YDR335W, strain msn5, stronger effect = lower value 0.969 | [3] 1.03 | locus YDR392W, strain spt3, stronger effect = lower value 0.96 | locus YEL003W, strain gim4, stronger effect = lower value 0.973 | locus YEL037C, strain rad23, stronger effect = lower value 0.971 | locus YEL061C, strain CIN8 (second series), stronger effect = lower value 0.981 | [4] 1.02 | locus YER015W, strain faa2, stronger effect = lower value 0.987 | locus YER016W, strain bim1, stronger effect = lower value 0.975 | locus YER111C, strain swi4, stronger effect = lower value 0.955 | locus YER155C, strain BEM2 (second series), stronger effect = lower value 0.959 | locus YFR010W, strain ubp6, stronger effect = lower value 0.967 | locus YGL167C, strain pmr1, stronger effect = lower value 0.963 | locus YGL173C, strain kem1, stronger effect = lower value 0.969 | locus YGL227W, strain vid30, stronger effect = lower value 0.972 | locus YGL240W, strain doc1, stronger effect = lower value 0.991 | locus YGL253W, strain hxk2, stronger effect = lower value 0.993 | locus YGR078C, strain PAC10, stronger effect = lower value 0.988 | [5] 1.04 | locus YHR013C, strain ard1, stronger effect = lower value 0.94 | locus YHR027C, strain rpn1, stronger effect = lower value 0.959 | locus YHR030C, strain SLT2, stronger effect = lower value 0.947 | locus YHR079C, strain IRE1, stronger effect = lower value 0.941 | locus YHR142W, strain chs7, stronger effect = lower value 0.952 | locus YJL092W, strain hpr5, stronger effect = lower value 0.966 | locus YJL095W, strain BCK1 (second series), stronger effect = lower value 0.972 | locus YJL095W, strain BCK1, stronger effect = lower value 1.01 | locus YJL115W, strain asf1, stronger effect = lower value 0.958 | locus YJL129C, strain trk1, stronger effect = lower value 0.973 | locus YJL154C, strain vps35, stronger effect = lower value 0.974 | locus YJL164C, strain tpk1, stronger effect = lower value 0.981 | locus YJL166W, strain qcr8, stronger effect = lower value 0.988 | locus YJL187C, strain SWE1, stronger effect = lower value 0.976 | locus YJR066W, strain TOR1, stronger effect = lower value 0.94 | locus YJR075W, strain HOC1, stronger effect = lower value 1.01 | locus YKL160W, strain elf1, stronger effect = lower value 0.978 | locus YKR026C, strain gcn3, stronger effect = lower value 0.968 | locus YKR091W, strain srl3, stronger effect = lower value 0.983 | locus YLL001W, strain dnm1, stronger effect = lower value 0.977 | locus YLL026W, stronger effect = lower value 0.981 | locus YLL041C, strain sdh2, stronger effect = lower value 0.974 | locus YLR027C, strain aat2, stronger effect = lower value 0.972 | locus YLR113W, strain HOG1, stronger effect = lower value 1.03 | locus YLR221C, strain rsa3, stronger effect = lower value 0.975 | locus YLR258W, strain gsy2, stronger effect = lower value 0.979 | locus YLR262C, strain YPT6 (second series), stronger effect = lower value 0.976 | locus YLR320W, strain mms22, stronger effect = lower value 0.969 | locus YLR342W, strain FKS1, stronger effect = lower value 0.981 | locus YLR357W, strain rsc2, stronger effect = lower value 0.961 | locus YLR370C, strain arc18, stronger effect = lower value 0.96 | locus YLR384C, strain iki3, stronger effect = lower value 0.969 | locus YML120C, strain ndi1, stronger effect = lower value 0.972 | locus YMR058W, strain fet3, stronger effect = lower value 0.977 | locus YMR125W, strain sto1, stronger effect = lower value 0.967 | locus YMR129W, stronger effect = lower value 0.969 | locus YMR205C, strain PFK2, stronger effect = lower value 0.965 | locus YMR231W, strain pep5, stronger effect = lower value 0.975 | [6] 0.95 | locus YNL071W, strain lat1, stronger effect = lower value 0.984 | locus YNL128W, strain TEP1, stronger effect = lower value 0.989 | [7] 1.01 | locus YNL183C, strain NPR1, stronger effect = lower value 0.966 | [8] 0.999 | locus YNL209W, strain ssb2, stronger effect = lower value 0.97 | [9] 0.988 | locus YNL248C, strain rpa49, stronger effect = lower value 0.955 | locus YNL322C, strain KRE1 (second series), stronger effect = lower value 0.985 | locus YNL322C, strain KRE1, stronger effect = lower value 1.01 | locus YNR049C, strain mso1, stronger effect = lower value 0.966 | locus YOR001W, strain rrp6, stronger effect = lower value 0.972 | locus YOR070C, strain gyp1, stronger effect = lower value 0.974 | locus YOR080W, strain dia2, stronger effect = lower value 0.957 | [10] 1 | locus YOR083W, strain WHI5, stronger effect = lower value 0.975 | locus YOR106W, strain vam3, stronger effect = lower value 0.977 | locus YOR231W, strain MKK1, stronger effect = lower value 0.978 | locus YOR265W, strain rbl2, stronger effect = lower value 0.972 | locus YOR270C, strain vph1, stronger effect = lower value 0.944 | locus YOR290C, strain snf2, stronger effect = lower value 0.953 | locus YPL051W, strain arl3, stronger effect = lower value 0.975 | locus YPL078C, strain atp4, stronger effect = lower value 0.969 | locus YPL106C, strain sse1, stronger effect = lower value 0.99 | locus YPL240C, strain hsp82, stronger effect = lower value 0.976 | locus YPL241C, strain CIN2, stronger effect = lower value 1 | locus YPL256C, strain CLN2, stronger effect = lower value 0.943
